Experimental findings from PubChem BioAssay (EPA / NIEHS) are described below.

Structures are written as SMILES. Activity calls are given as the source filed them. The calls were made as follows: active = hit-call score of the fitted dose curve at least 0.9, where 1 is the maximum; inactive = score below 0.9.

One experiment is described as follows: ATG_ISRE_CIS: Attagene CIS-FACTORIAL HepG2 Assay for human Interferon Regulatory Factor 1 (IRF1) binding to an Interferon-Stimulated Response Element (ISRE) (AID 2282948). The note with it: HepG2 ISRE cis-reporter (Attagene), mRNA transcription readout; actives raise or lower the signal. The method in brief:
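HepG2 cells transiently transfected with multiplexed cis-promoter reporter units; after 24 h compound exposure, reporter mRNA quantified by RT-PCR, FAM labelling, HpaI digestion and capillary electrophoresis. Bidirectional fit versus DMSO baseline.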
As for `C=CCCCCCCCCCCCC`, the compound was called inactive.

Consider `COC(=O)CCCC(=O)OC`, for which the result was inactive.

On to `CC(C)c1cccc(C(C)C)c1`, for which the result was inactive.

Regarding `CC(=O)OC1CC(C)OC(C)O1` (stereo unspecified), the outcome was inactive.

On to `CC(C)NCC(O)c1ccc(O)c(O)c1` (stereo unspecified), for which the call was inactive.

Regarding `CC(=O)O`, the result was inactive.

For `CCOCCOCCO`, the compound was classed as inactive.

What is called AC50 is the midpoint of the concentration-response curve, whichever way the signal moves. On to `CCc1nc(N)nc(N)c1-c1ccc(Cl)cc1`, for which the AC50 is 100 µM (active).

Turning to `Cc1ccc(C(C)(C)C)c(O)c1`, the AC50 is 138 µM (active).

For the compound `CN(C)CCCN1c2ccccc2Sc2ccc(Cl)cc21`, the result was inactive.

For `O=Cc1ccccc1C=O`, the call was inactive.

For `CC1=C(C)S(=O)(=O)CCS1(=O)=O`, the compound was called inactive.

Turning to `C=CCc1ccc(OC)c(OC)c1`, the outcome was inactive.

For the compound `Cc1c(C)c2c(c(C)c1O)CCC(C)(COc1ccc(CC3SC(=O)NC3=O)cc1)O2` (stereo unspecified), the outcome was inactive.

Take `Cc1ccc(-c2cc(C(F)(F)F)nn2-c2ccc(S(N)(=O)=O)cc2)cc1`: the outcome was inactive.

For the compound `CCCCCCC(CCCCCCCCCCC(=O)OCC(COC(C)=O)OC(C)=O)OC(C)=O` (stereo unspecified), the compound was called inactive.

As for `CS(=O)(=O)c1ccc([C@@H](C[C@H]2CCC(=O)C2)C(=O)Nc2cnccn2)cc1Cl`, the compound was called inactive.

Regarding `CC(=O)[C@@]1(O)CC[C@H]2[C@@H]3CCC4=CC(=O)CC[C@]4(C)[C@H]3CC[C@@]21C`, the compound was classed as inactive.

Consider `NCCOCCOCCN`, for which the call was inactive.

In the case of `Oc1ccc(O)cc1`, the compound was called inactive.

Take `CN(C)CCCN(C)CCCN(C)C`: the compound was called inactive.

As for `O=C(O)c1cccnc1`, the compound was classed as inactive.

With `CCCCC(CC)COP(=O)(OCC(CC)CCCC)OCC(CC)CCCC` (stereo unspecified), the compound was classed as inactive.

Turning to `O=C1O[C@H]([C@H](O)CO)C(O)=C1O`, the result was inactive.

Consider `Cc1cc(Cc2ccc(N)c(C)c2)ccc1N`, for which the compound was called inactive.

For `NC(=Nc1ccccc1)Nc1ccccc1`, the AC50 is 5.79 µM (active).

As for `O=C(O)c1[nH]n(-c2ccc(S(=O)(=O)O)cc2)c(=O)c1N=Nc1ccc(S(=O)(=O)O)cc1`, the outcome was inactive.

Regarding `C#CC(O)C(CC)CCCC` (stereo unspecified), the compound was called inactive.

Turning to `CC(C)(C)c1ccccc1`, the compound was called inactive.

Another experiment is described as follows: ATG_M_32_CIS: Attagene CIS-FACTORIAL HepG2 Assay for M32 Transcription Factor (Internal Marker) (AID 2282949).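 Also: background control marker of the multiplexed CIS panel rather than a real target.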 The note with it: HepG2 Attagene cis-factorial M32 reporter, mRNA; actives raise or lower the signal. Summed up: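 HepG2 cells transiently transfected with multiplexed cis-regulated reporter units, dosed 24 h. Reporter mRNA quantified by RT-PCR, 6-FAM labelling, HpaI digestion and capillary electrophoresis; bidirectional fit vs DMSO.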
For `C=CCCCCCCCCCCCC`, the call was inactive.

Take `COC(=O)CCCC(=O)OC`: the compound was called inactive.

On to `CC(C)c1cccc(C(C)C)c1`, for which the compound was called inactive.

Take `CC(=O)OC1CC(C)OC(C)O1` (stereo unspecified): the call was inactive.

Regarding `CC(C)NCC(O)c1ccc(O)c(O)c1` (stereo unspecified), the call was inactive.

For the compound `CC(=O)O`, the outcome was inactive.

For the compound `CCOCCOCCO`, the compound was called inactive.

Consider `CCc1nc(N)nc(N)c1-c1ccc(Cl)cc1`, for which the AC50 is 174 µM (active).

As for `Cc1ccc(C(C)(C)C)c(O)c1`, the call was inactive.

In the case of `CN(C)CCCN1c2ccccc2Sc2ccc(Cl)cc21`, the call was inactive.

`O=Cc1ccccc1C=O`: the call was inactive.

In the case of `CC1=C(C)S(=O)(=O)CCS1(=O)=O`, the call was inactive.

With `C=CCc1ccc(OC)c(OC)c1`, the compound was classed as inactive.

For `Cc1c(C)c2c(c(C)c1O)CCC(C)(COc1ccc(CC3SC(=O)NC3=O)cc1)O2` (stereo unspecified), the outcome was inactive.

On to `Cc1ccc(-c2cc(C(F)(F)F)nn2-c2ccc(S(N)(=O)=O)cc2)cc1`, for which the compound was classed as inactive.

In the case of `CCCCCCC(CCCCCCCCCCC(=O)OCC(COC(C)=O)OC(C)=O)OC(C)=O` (stereo unspecified), the outcome was inactive.

Regarding `CS(=O)(=O)c1ccc([C@@H](C[C@H]2CCC(=O)C2)C(=O)Nc2cnccn2)cc1Cl`, the compound was called inactive.

With `CC(=O)[C@@]1(O)CC[C@H]2[C@@H]3CCC4=CC(=O)CC[C@]4(C)[C@H]3CC[C@@]21C`, the compound was called inactive.

As for `NCCOCCOCCN`, the call was inactive.

Consider `Oc1ccc(O)cc1`, for which the compound was called inactive.

Regarding `CN(C)CCCN(C)CCCN(C)C`, the call was inactive.

As to `O=C(O)c1cccnc1`, the call was inactive.

As for `CCCCC(CC)COP(=O)(OCC(CC)CCCC)OCC(CC)CCCC` (stereo unspecified), the compound was classed as inactive.

As to `O=C1O[C@H]([C@H](O)CO)C(O)=C1O`, the compound was classed as inactive.

With `Cc1cc(Cc2ccc(N)c(C)c2)ccc1N`, the compound was classed as inactive.

As for `NC(=Nc1ccccc1)Nc1ccccc1`, the compound was classed as inactive.

With `O=C(O)c1[nH]n(-c2ccc(S(=O)(=O)O)cc2)c(=O)c1N=Nc1ccc(S(=O)(=O)O)cc1`, the call was inactive.

In the case of `C#CC(O)C(CC)CCCC` (stereo unspecified), the AC50 is 157 µM (active).

Take `CC(C)(C)c1ccccc1`: the result was inactive.

The next experiment in a line: ATG_M_06_CIS: Attagene CIS-FACTORIAL HepG2 Assay for M06 Transcription Factor (Internal Marker) (AID 2282950). The note with it: HepG2 Attagene CIS-FACTORIAL M06 internal marker reporter; actives raise or lower the signal. Summed up:
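Fluorescence-labelled RT-PCR products from cis-promoter reporter units, cut with HpaI and resolved by capillary electrophoresis, give the signal. Cells are human HepG2, dosed for 24 h. Serves as background control, fitted relative to DMSO.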
On to `CC(C)c1cccc(C(C)C)c1`, for which the outcome was inactive.

As for `CC(=O)OC1CC(C)OC(C)O1` (stereo unspecified), the result was inactive.

As for `CC(C)NCC(O)c1ccc(O)c(O)c1` (stereo unspecified), the outcome was inactive.

As for `CC(=O)O`, the call was inactive.

`CCOCCOCCO`: the result was inactive.

For `CCc1nc(N)nc(N)c1-c1ccc(Cl)cc1`, the result was inactive.

With `CN(C)CCCN1c2ccccc2Sc2ccc(Cl)cc21`, the compound was classed as inactive.

For `O=Cc1ccccc1C=O`, the result was inactive.

In the case of `C=CCc1ccc(OC)c(OC)c1`, the compound was classed as inactive.

For the compound `Cc1c(C)c2c(c(C)c1O)CCC(C)(COc1ccc(CC3SC(=O)NC3=O)cc1)O2` (stereo unspecified), the outcome was inactive.

Turning to `Cc1ccc(-c2cc(C(F)(F)F)nn2-c2ccc(S(N)(=O)=O)cc2)cc1`, the result was inactive.

As to `CCCCCCC(CCCCCCCCCCC(=O)OCC(COC(C)=O)OC(C)=O)OC(C)=O` (stereo unspecified), the compound was classed as inactive.

For the compound `CS(=O)(=O)c1ccc([C@@H](C[C@H]2CCC(=O)C2)C(=O)Nc2cnccn2)cc1Cl`, the compound was called inactive.

Turning to `CC(=O)[C@@]1(O)CC[C@H]2[C@@H]3CCC4=CC(=O)CC[C@]4(C)[C@H]3CC[C@@]21C`, the outcome was inactive.

With `Oc1ccc(O)cc1`, the compound was classed as inactive.

With `CN(C)CCCN(C)CCCN(C)C`, the compound was classed as inactive.

On to `O=C(O)c1cccnc1`, for which the compound was called inactive.

With `NC(=Nc1ccccc1)Nc1ccccc1`, the outcome was inactive.
